In PubChem BioAssay (EPA / NIEHS):
Inconclusive results are not listed. Where a structure was tested more than once in an assay, its records may differ in their call. Active and inactive are the calls of the source. The calls were made as follows, unless noted: active = hit-call score of the fitted dose curve at least 0.9, where 1 is the maximum; inactive = score below 0.9.

Columns and labels:
[1] = target: human Retinoid X Receptor beta (RXRb), RXRB (gene 6257) (UniProt P28702); assay: ATG_RXRb_TRANS: Attagene TRANS-FACTORIAL HepG2 Assay for human Retinoid X Receptor beta (RXRb) (AID 2283013; active = hit-call score of the fitted dose curve at least 0.9, where 1 is the maximum)
human Retinoid X Receptor beta (RXRb), RXRB (gene 6257), sequence (P28702 whole entry, looked up, the tested form may be a part): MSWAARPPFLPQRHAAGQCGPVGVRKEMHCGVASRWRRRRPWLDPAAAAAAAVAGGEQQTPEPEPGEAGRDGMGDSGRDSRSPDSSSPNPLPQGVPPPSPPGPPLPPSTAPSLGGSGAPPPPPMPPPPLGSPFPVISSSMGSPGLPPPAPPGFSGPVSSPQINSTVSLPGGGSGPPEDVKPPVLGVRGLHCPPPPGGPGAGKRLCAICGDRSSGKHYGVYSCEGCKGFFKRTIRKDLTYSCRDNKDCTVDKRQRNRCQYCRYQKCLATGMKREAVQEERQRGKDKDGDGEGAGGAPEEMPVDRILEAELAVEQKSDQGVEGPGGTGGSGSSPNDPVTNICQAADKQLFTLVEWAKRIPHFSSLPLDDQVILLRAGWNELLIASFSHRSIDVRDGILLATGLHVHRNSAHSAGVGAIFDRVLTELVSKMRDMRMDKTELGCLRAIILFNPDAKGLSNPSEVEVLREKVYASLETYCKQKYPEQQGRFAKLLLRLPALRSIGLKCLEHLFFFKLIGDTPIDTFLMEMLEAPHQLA
Method in brief: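 Transfect HepG2 with GAL4-UAS multi-reporter constructs (chimeric NR-Gal4, TRANS format); dose compound 24 h; isolate RNA, RT-PCR, FAM primer extension, HpaI digest; quantify by capillary electrophoresis; positive direction vs DMSO.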

[2] = target: Retinoic acid receptor RXR-alpha (Homo sapiens) (UniProt P19793); assay: ATG_RXRa_TRANS: Attagene TRANS-FACTORIAL HepG2 Assay for human Retinoid X Receptor alpha (RXRa) (AID 2283012; active = hit-call score of the fitted dose curve at least 0.9, where 1 is the maximum)
Retinoic acid receptor RXR-alpha (Homo sapiens), sequence (P19793 whole entry, looked up, the tested form may be a part): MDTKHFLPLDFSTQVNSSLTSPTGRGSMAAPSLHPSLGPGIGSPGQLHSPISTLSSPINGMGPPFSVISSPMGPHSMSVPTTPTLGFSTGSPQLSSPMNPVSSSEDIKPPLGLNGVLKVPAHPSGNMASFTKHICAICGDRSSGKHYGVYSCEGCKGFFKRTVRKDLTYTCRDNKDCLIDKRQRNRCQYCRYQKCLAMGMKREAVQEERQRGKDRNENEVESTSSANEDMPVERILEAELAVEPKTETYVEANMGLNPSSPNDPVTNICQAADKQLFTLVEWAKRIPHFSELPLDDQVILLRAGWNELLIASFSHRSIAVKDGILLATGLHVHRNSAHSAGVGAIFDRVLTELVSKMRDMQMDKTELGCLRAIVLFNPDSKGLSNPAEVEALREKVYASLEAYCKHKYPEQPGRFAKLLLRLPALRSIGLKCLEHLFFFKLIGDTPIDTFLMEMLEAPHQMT
Method in brief: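 Transient transfection of human HepG2 with multiple GAL4-UAS reporter constructs; 24 h compound exposure; total RNA isolated, reverse-transcribed, PCR-amplified, 6-FAM labelled, HpaI-cut, resolved by capillary electrophoresis. Positive-direction fit versus DMSO.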

[3] = read-out: E-selectin (Homo sapiens) (UniProt P16581); assay: BSK_3C_Eselectin: BioMAP Diversity Plus: 3C Assay for Eselectin Biomarker Activity (AID 2283015); settings: primary human endothelial cells (HUVEC); actives raise or lower the signal;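 as to outcome: cell surface E-selectin protein quantified by ELISA 24 h after dosing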
Method in brief: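 HUVEC, 3C stimulation; compound exposure 24 h; E-selectin by ELISA; gain- or loss-of-signal fitted bidirectionally vs DMSO baseline.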

[4] = read-out: Interleukin-1 alpha (IL1a), IL1A (gene 3552); assay: BSK_BE3C_IL1a: BioMAP Diversity Plus: BE3C Assay for Interleukin-1 alpha (IL1a) Biomarker Activity (AID 2283016); settings: primary human bronchial epithelial cells; actives raise or lower the signal
Method in brief: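 BE3C primary human bronchial epithelium; cpd 24 h; IL-1a by ELISA; bidirectional fit vs DMSO; parallel SRB (0.1% SRB, 10% TCA fix, 560 nm) for cytotoxicity.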

[5] = read-out: Monocyte Chemoattractant Protein-1 (MCP1), CCL2 (gene 6347); assay: BSK_3C_MCP1: BioMAP Diversity Plus: 3C Assay for Monocyte Chemoattractant Protein-1 (MCP1) Biomarker Activity (AID 2283017); settings: primary human endothelial cells (HUVEC); actives raise or lower the signal
Method in brief: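 HUVEC, 3C system; 24 h chemical exposure; MCP-1 by ELISA; bidirectional curve fit vs DMSO baseline.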

[6] = read-out: Monocyte Chemoattractant Protein-1 (MCP1), CCL2 (gene 6347); assay: BSK_4H_MCP1: BioMAP Diversity Plus: 4H Assay for Monocyte Chemoattractant Protein-1 (MCP1) Biomarker Activity (AID 2283018); settings: primary human endothelial cells (HUVEC); actives raise or lower the signal
Method in brief: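 ELISA read-out of MCP-1 from human vascular endothelial primary cells taken at 24 hours after compound exposure. Activity was fitted in both directions relative to DMSO, which served as negative control.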

[7] = read-out: Human Leukocyte Antigen - DR isotype (HLADR), HLA-DRA (gene 3122); assay: BSK_3C_HLADR: BioMAP Diversity Plus: 3C Assay for Human Leukocyte Antigen - DR isotype (HLADR) Biomarker Activity (AID 2283019); settings: primary human endothelial cells (HUVEC); actives raise or lower the signal;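 as to outcome: ELISA of cell-surface HLA-DR on HUVEC 24 h after dosing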
Method in brief: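 HUVEC, 3C stimulation, 24 h post-dose; HLA-DR by ELISA; bidirectional curve fit vs DMSO baseline; gain or loss of signal scored.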

[8] = read-out: Interleukin-8 (IL8), CXCL8 (gene 3576); assay: BSK_3C_IL8: BioMAP Diversity Plus: 3C Assay for Interleukin-8 (IL8) Biomarker Activity (AID 2283020); settings: primary human endothelial cells (HUVEC); actives raise or lower the signal
Method in brief: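 ELISA read-out of IL-8 from human umbilical vein endothelium, measured 24 h after chemical dosing. Activity is expressed relative to DMSO negative control, with both increases and decreases fitted.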

[9] = target: human Thyroid Receptor alpha (THRa1), THRA (gene 7067) (UniProt P10827); assay: ATG_THRa1_TRANS: Attagene TRANS-FACTORIAL HepG2 Assay for human Thyroid Receptor alpha (THRa1) (AID 2283014; active = hit-call score of the fitted dose curve at least 0.9, where 1 is the maximum)
human Thyroid Receptor alpha (THRa1), THRA (gene 7067), sequence (P10827 whole entry, looked up, the tested form may be a part): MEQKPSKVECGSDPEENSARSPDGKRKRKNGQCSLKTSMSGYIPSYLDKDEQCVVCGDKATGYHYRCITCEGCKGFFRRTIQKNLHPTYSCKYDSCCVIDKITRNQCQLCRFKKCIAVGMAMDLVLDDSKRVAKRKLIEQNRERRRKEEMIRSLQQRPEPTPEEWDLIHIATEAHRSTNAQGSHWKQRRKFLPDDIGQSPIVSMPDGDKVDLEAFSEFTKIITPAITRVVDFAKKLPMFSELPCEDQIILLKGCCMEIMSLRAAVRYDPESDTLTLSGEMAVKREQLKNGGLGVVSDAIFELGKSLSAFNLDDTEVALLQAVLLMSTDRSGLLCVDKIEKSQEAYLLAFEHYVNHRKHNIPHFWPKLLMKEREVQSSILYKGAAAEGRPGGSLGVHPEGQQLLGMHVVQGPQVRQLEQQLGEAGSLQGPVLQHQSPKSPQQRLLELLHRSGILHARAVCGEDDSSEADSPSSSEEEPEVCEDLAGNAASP
Method in brief: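 Transient HepG2 transfection, NR-Gal4 chimera driving GAL4-UAS reporters; 24 h compound exposure; total RNA, oligo(dT) RT, PCR, fluorescent primer extension, capillary electrophoresis. Upward direction vs DMSO control.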

E-selectin (Homo sapiens), sequence (P16581 whole entry, looked up): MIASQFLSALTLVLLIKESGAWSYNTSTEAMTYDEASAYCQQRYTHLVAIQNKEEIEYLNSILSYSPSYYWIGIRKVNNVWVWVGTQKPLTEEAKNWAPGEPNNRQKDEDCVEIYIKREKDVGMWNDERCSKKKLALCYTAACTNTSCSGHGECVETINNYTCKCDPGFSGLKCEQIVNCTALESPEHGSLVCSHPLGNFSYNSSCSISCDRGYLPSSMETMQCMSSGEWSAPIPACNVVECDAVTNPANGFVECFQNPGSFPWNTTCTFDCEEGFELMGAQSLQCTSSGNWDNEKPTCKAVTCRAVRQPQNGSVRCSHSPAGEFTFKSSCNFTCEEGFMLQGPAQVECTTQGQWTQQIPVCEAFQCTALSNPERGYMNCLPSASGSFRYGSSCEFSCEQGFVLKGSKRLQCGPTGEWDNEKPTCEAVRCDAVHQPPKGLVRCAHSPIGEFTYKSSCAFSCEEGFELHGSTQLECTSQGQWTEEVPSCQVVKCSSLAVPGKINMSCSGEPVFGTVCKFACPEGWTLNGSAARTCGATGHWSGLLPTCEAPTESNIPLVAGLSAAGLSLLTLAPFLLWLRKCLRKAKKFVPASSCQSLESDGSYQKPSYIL

With `CCCCCCCCC=CCCCCCCCC1=NCCN1CCO` the outcome [1] was “inactive”.

`c1ccc2cc(Nc3ccc(Nc4ccc5ccccc5c4)cc3)ccc2c1` was tested, and the outcome [2] was “inactive”, the outcome [3] was “inactive” and the AC50 [4] was 0.147 µM (active). For the same compound, the outcome [5] was “inactive”, the outcome [6] was “inactive” and the outcome [7] was “inactive”. For the same compound, the outcome [8] was “inactive”.

For `ClC(c1ccccc1)(c1ccccc1)c1ccccc1`, the outcome [1] was “inactive”.

In the case of `CCC(C)S` (stereo unspecified), the outcome [1] is reported as “inactive”.

With `CCc1ccc(O)c(OC)c1` the outcome [1] was “inactive”.

For `CC(CN=Cc1ccccc1O)N=Cc1ccccc1O` (stereo unspecified), the outcome [9] was “inactive”, the outcome [3] was “inactive” and the outcome [4] was “inactive”. The outcome [5] was “inactive”, the outcome [6] was “inactive” and the outcome [7] was “inactive”. The AC50 [8] was 0.16 µM (active) and the outcome [8] was “inactive”.

In the case of `CCOc1ccc(N=Nc2ccc(C=Cc3ccc(N=Nc4ccc(OCC)cc4)cc3S(=O)(=O)O)c(S(=O)(=O)O)c2)cc1`, the outcome [9] is reported as “inactive”.

For `Oc1ccc2cc(SSc3ccc4cc(O)ccc4c3)ccc2c1`, the outcome [1] was “inactive” and the outcome [9] was “inactive”.

For `C[N+](C)(C)CCCCCC[N+](C)(C)C`, the outcome [9] was “inactive”.

`O=Cc1ccccc1S(=O)(=O)O` was tested, and the outcome [9] was “inactive”.

With `CC(=O)Nc1ccc(C(=O)CCl)cc1` the outcome [1] was “inactive”, the outcome [9] was “inactive” and the AC50 [3] was 7.26 µM (active). The AC50 [4] was 14.9 µM (active), the AC50 [5] was 11.2 µM (active) and the AC50 [6] was 9.64 µM (active). For the same compound, the AC50 [7] was 5.06 µM (active) and the AC50 [8] was 20 µM (active).

In the case of `CC(C)c1ccccc1O`, the AC50 [1] is reported as 75.5 µM (active) and the outcome [9] is reported as “inactive”.

For `CCc1ncc(C)[nH]1`, the outcome [9] was “inactive”.

With `CC/C=C\CC/C=C/CO` the outcome [1] was “inactive” and the outcome [9] was “inactive”.

For `CCNCCO`, the outcome [9] was “inactive”.

With `CSCCC=O` the outcome [1] was “inactive”, the outcome [3] was “inactive” and the outcome [4] was “inactive”. For the same compound, the outcome [5] was “inactive”, the outcome [6] was “inactive” and the outcome [7] was “inactive”. For the same compound, the outcome [8] was “inactive”.

With `C=CC(C)(O)CCC=C(C)C` (stereo unspecified) the outcome [1] was “inactive”, the outcome [3] was “inactive” and the outcome [4] was “inactive”. For the same compound, the outcome [5] was “inactive”, the outcome [6] was “inactive” and the outcome [7] was “inactive”. For the same compound, the outcome [8] was “inactive”.

With `O=C(O)COCC(=O)O` the outcome [1] was “inactive” and the outcome [9] was “inactive”.

With `CCCCC(CC)C(=O)OC(C)C` (stereo unspecified) the outcome [9] was “inactive”.

`C=C(C)C(=O)OCCOCCOCCOC(=O)C(=C)C` was tested, and the outcome [3] was “inactive”, the outcome [4] was “inactive” and the outcome [5] was “inactive”. For the same compound, the outcome [6] was “inactive”, the outcome [7] was “inactive” and the outcome [8] was “inactive”.
